Laboratory results: PubChem BioAssay AID1159580 (chemical genetic matrix, 2015)
Among all 5,500 compounds or so, about 2,000 (36%) were called active. Not shown: some 18% with an inconclusive outcome. Rule as the data show it: active = normalized growth mostly below about 0.91 (no sharp cut-off); inconclusive = no clear call, values can overlap the other calls; inactive = mostly above about 0.92. This is one part of the list.

Assay: chemical genetic growth profiling, strain panel (AID 1159580);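 also: tested at 20 µM; growth read once vehicle control cultures reached saturation at 30 °C; 1 = growth at the plate median or of vehicle wells; lower values mean less growth of the strain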
Conditions: growth OD

Measured: normalized growth

O=C(N[C@@H](CO)[C@H](O)c1ccc([N+](=O)[O-])cc1)C(Cl)Cl
inactive: S. cerevisiae deletion strains, locus YJR075W, strain HOC1, hits give low values 1.02 | S. cerevisiae deletion strains, locus YKL009W, strain mrt4, hits give low values 1.01 | S. cerevisiae deletion strains, locus YKL068W, hits give low values 1 | S. cerevisiae deletion strains, locus YKL085W, strain MDH1 (second series), hits give low values 1 | S. cerevisiae deletion strains, locus YKL085W, strain MDH1, hits give low values 1 | S. cerevisiae deletion strains, locus YKL160W, strain elf1, hits give low values 1.04 | S. cerevisiae deletion strains, locus YKL190W, strain CNB1, hits give low values 1 | S. cerevisiae deletion strains, locus YKR001C, strain vps1, hits give low values 1 | S. cerevisiae deletion strains, locus YKR026C, strain gcn3, hits give low values 1.04 | S. cerevisiae deletion strains, locus YKR091W, strain srl3, hits give low values 0.999 | S. cerevisiae deletion strains, locus YLL001W, strain dnm1, hits give low values 1.01 | S. cerevisiae deletion strains, locus YLL026W, hits give low values 0.998 | S. cerevisiae deletion strains, locus YLL041C, strain sdh2, hits give low values 1.01 | S. cerevisiae deletion strains, locus YLR027C, strain aat2, hits give low values 1.02 | S. cerevisiae deletion strains, locus YLR039C, strain RIC1, hits give low values 1.01 | S. cerevisiae deletion strains, locus YLR058C, strain SHM2, hits give low values 1 | S. cerevisiae deletion strains, locus YLR102C, strain apc9, hits give low values 1.01 | S. cerevisiae deletion strains, locus YLR113W, strain HOG1, hits give low values 0.972 | S. cerevisiae deletion strains, locus YLR221C, strain rsa3, hits give low values 1.02 | S. cerevisiae deletion strains, locus YLR258W, strain gsy2, hits give low values 1.01 | S. cerevisiae deletion strains, locus YLR262C, strain YPT6 (second series), hits give low values 1.01 | S. cerevisiae deletion strains, locus YLR262C, strain YPT6, hits give low values 1.03 | S. cerevisiae deletion strains, locus YLR268W, strain sec22, hits give low values 1.05 | S. cerevisiae deletion strains, locus YLR320W, strain mms22, hits give low values 1 | S. cerevisiae deletion strains, locus YLR330W, strain CHS5, hits give low values 0.999 | S. cerevisiae deletion strains, locus YLR342W, strain FKS1 (second series), hits give low values 1.01 | S. cerevisiae deletion strains, locus YLR342W, strain FKS1, hits give low values 1.01 | S. cerevisiae deletion strains, locus YLR357W, strain rsc2, hits give low values 1.08 | S. cerevisiae deletion strains, locus YLR370C, strain arc18, hits give low values 1.02 | S. cerevisiae deletion strains, locus YLR371W, strain rom2, hits give low values 1.02 | S. cerevisiae deletion strains, locus YLR384C, strain iki3, hits give low values 1.02 | S. cerevisiae deletion strains, locus YLR418C, strain cdc73, hits give low values 1.01 | S. cerevisiae deletion strains, locus YML016C, strain PPZ1, hits give low values 1 | S. cerevisiae deletion strains, locus YML032C, strain rad52, hits give low values 1.03 | S. cerevisiae deletion strains, locus YML120C, strain ndi1, hits give low values 1 | S. cerevisiae deletion strains, locus YML124C, strain tub3, hits give low values 1 | S. cerevisiae deletion strains, locus YMR058W, strain fet3, hits give low values 1.01 | S. cerevisiae deletion strains, locus YMR078C, strain ctf18, hits give low values 1.01 | S. cerevisiae deletion strains, locus YMR125W, strain sto1, hits give low values 1.02 | S. cerevisiae deletion strains, locus YMR129W, hits give low values 1.02 | S. cerevisiae deletion strains, locus YMR205C, strain PFK2, hits give low values 1 | S. cerevisiae deletion strains, locus YMR223W, strain ubp8, hits give low values 0.974 | S. cerevisiae deletion strains, locus YMR231W, strain pep5, hits give low values 1.02 | S. cerevisiae deletion strains, locus YMR263W, strain SAP30, hits give low values 1.02 | S. cerevisiae deletion strains, locus YMR307W, strain GAS1, hits give low values 0.986 | S. cerevisiae deletion strains, locus YNL067W, strain RPL9B, hits give low values 1.03 | S. cerevisiae deletion strains, locus YNL071W, strain lat1, hits give low values 1.02 | S. cerevisiae deletion strains, locus YNL128W, strain TEP1, hits give low values 1.01 | S. cerevisiae deletion strains, locus YNL153C, strain GIM3, hits give low values 1.03 | S. cerevisiae deletion strains, locus YNL183C, strain NPR1, hits give low values 0.921 | S. cerevisiae deletion strains, locus YNL209W, strain ssb2, hits give low values 1.03 | S. cerevisiae deletion strains, locus YNL233W, strain BNI4, hits give low values 1.02 | S. cerevisiae deletion strains, locus YNL248C, strain rpa49, hits give low values 1.04 | S. cerevisiae deletion strains, locus YNL250W, strain rad50, hits give low values 1 | S. cerevisiae deletion strains, locus YNL271C, strain bni1, hits give low values 1.01 | S. cerevisiae deletion strains, locus YNL298W, strain CLA4, hits give low values 1.02 | S. cerevisiae deletion strains, locus YNL307C, strain MCK1, hits give low values 1.01 | S. cerevisiae deletion strains, locus YNL322C, strain KRE1 (second series), hits give low values 1.04 | S. cerevisiae deletion strains, locus YNL322C, strain KRE1, hits give low values 0.999 | S. cerevisiae deletion strains, locus YNR049C, strain mso1, hits give low values 1.01 | S. cerevisiae deletion strains, locus YNR052C, strain pop2, hits give low values 1.01 | S. cerevisiae deletion strains, locus YOL006C, strain TOP1, hits give low values 1.1 | S. cerevisiae deletion strains, locus YOL012C, strain htz1 1.24 | S. cerevisiae deletion strains, locus YOL147C, strain pex11, hits give low values 1.03 | S. cerevisiae deletion strains, locus YOR001W, strain rrp6, hits give low values 1.02 | S. cerevisiae deletion strains, locus YOR061W, strain CKA2, hits give low values 1.01 | S. cerevisiae deletion strains, locus YOR069W, strain VPS5, hits give low values 1 | S. cerevisiae deletion strains, locus YOR070C, strain gyp1, hits give low values 1 | S. cerevisiae deletion strains, locus YOR080W, strain dia2, hits give low values 1.02 | S. cerevisiae deletion strains, locus YOR083W, strain WHI5, hits give low values 0.984 | S. cerevisiae deletion strains, locus YOR106W, strain vam3, hits give low values 1.02 | S. cerevisiae deletion strains, locus YOR136W, strain idh2, hits give low values 0.998 | S. cerevisiae deletion strains, locus YOR144C, strain elg1, hits give low values 1.01 | S. cerevisiae deletion strains, locus YOR184W, strain ser1, hits give low values 1 | S. cerevisiae deletion strains, locus YOR231W, strain MKK1, hits give low values 0.956 | S. cerevisiae deletion strains, locus YOR265W, strain rbl2, hits give low values 1.02 | S. cerevisiae deletion strains, locus YOR270C, strain vph1, hits give low values 1.07 | S. cerevisiae deletion strains, locus YOR290C, strain snf2, hits give low values 1.02 | S. cerevisiae deletion strains, locus YOR316C, strain cot1, hits give low values 1.01 | S. cerevisiae deletion strains, locus YPL051W, strain arl3, hits give low values 1.02 | S. cerevisiae deletion strains, locus YPL055C, strain LGE1, hits give low values 0.986 | S. cerevisiae deletion strains, locus YPL078C, strain atp4, hits give low values 1.03 | S. cerevisiae deletion strains, locus YPL106C, strain sse1, hits give low values 1.01 | S. cerevisiae deletion strains, locus YPL240C, strain hsp82, hits give low values 1.01 | S. cerevisiae deletion strains, locus YPL241C, strain CIN2, hits give low values 1 | S. cerevisiae deletion strains, locus YPL256C, strain CLN2, hits give low values 0.955 | S. cerevisiae deletion strains, locus YPR119W, strain clb2, hits give low values 1 | S. cerevisiae deletion strains, locus YPR141C, strain kar3, hits give low values 0.995 | S. cerevisiae deletion strains, locus YPR163C, strain tif3, hits give low values 1.02 | S. cerevisiae deletion strains, locus YPR167C, strain met16, hits give low values 0.999 | S. cerevisiae deletion strains, strain wtn01, hits give low values 1.04 | S. cerevisiae strains, strain wild type, hits give low values 1
